Compound activity from PubChem BioAssay.
HSP90 refold inh: blocks HSP90-mediated luciferase refolding in reticulocyte lysate. 290,000 tested, 0.91% active. Rabbit reticulocyte lysate, luciferase refolding luminescence, 3 h. AID 1789. inhibition, % at 5.6 µM;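 active means inhibition above the screen-wide mean plus 3 SD, computed separately per campaign, cut at about 16% in these data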;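 further: inhibitors lower the luminescence because luciferase stays unfolded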
SENP7 inh: SENP7 protease inhibition; Q9BQF6; inhibition, % at 5 µM; 330,000 tested, 1.5% active; AID 434973; recombinant SENP7, Z-RLRGG-aminoluciferin luminescence, 40 min;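 active means inhibition above about 50% at the single test dose, limit read from the data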
SENP8 block-1: blocks the human protease SENP8 | Q96LD8 | 330,000 tested, 1.2% active | purified SENP8, Z-RLRGG-aminoluciferin cleavage, luminescence | inhibition, % at 10 µM; in the data active means inhibition above about 50%
LGR2 inh: blocks bursicon-induced cAMP signaling via Drosophila LGR2 | inhibition, % at 9.99 µM | 380,000 tested, 0.35% active | HEK293 LGR2, CRE-luciferase, bursicon-stimulated, 4 h;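 active means drop in luminescence signal, shown as inhibition above about 50% in the replicate tests, limit read from the data, passing the limit was not always enough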;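 further: agonist challenge used bursicon conditioned medium at about half maximal strength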
SENP8 block-2: SENP8 (human) protease inhibition; Q96LD8; recombinant SENP8, Nedd8 substrate fluorescence; inhibition, % at 20 µM; 360,000 tested, 0.64% active; AID 602440; in the data active means inhibition mostly above about 40%, no sharp cut-off; inactive means mostly below about 27%
SENP6 block: blocks the human protease SENP6. inhibition, % at 10 µM. AID 2599. 330,000 tested, 1.8% active. Recombinant SENP6 catalytic domain, aminoluciferin luminescence;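 active means inhibition above about 50% at the single tested dose, limit read from the data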
Target sequence (Q9GZR1 628-1112 limits assumed): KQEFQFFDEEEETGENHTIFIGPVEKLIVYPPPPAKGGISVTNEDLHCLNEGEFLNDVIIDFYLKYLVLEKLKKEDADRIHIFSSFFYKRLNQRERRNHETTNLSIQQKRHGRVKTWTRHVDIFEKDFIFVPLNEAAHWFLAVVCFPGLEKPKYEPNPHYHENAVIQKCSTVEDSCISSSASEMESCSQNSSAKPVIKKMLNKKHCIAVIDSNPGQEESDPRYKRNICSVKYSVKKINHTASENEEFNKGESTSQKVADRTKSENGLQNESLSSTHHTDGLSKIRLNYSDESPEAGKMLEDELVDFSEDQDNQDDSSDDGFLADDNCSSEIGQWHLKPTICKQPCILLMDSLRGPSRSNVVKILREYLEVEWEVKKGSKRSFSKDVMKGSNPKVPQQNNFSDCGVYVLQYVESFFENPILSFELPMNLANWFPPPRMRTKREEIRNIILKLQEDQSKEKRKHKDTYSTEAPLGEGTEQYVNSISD
SENP8 conf: human SENP8 inhibition, confirmed; shares compounds with SENP7 inh; Recombinant SENP8, Z-RLRGG-aminoluciferin luminescence, 60 min; inhibition, % at 12.5 µM; 6,200 tested, 40% active; AID 488912;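 active means mean inhibition across replicates above about 50%, limit read from the data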
SENP6 conf: confirmation of human SENP6 protease inhibitors; shares compounds with SENP7 inh; recombinant SENP6, Z-RLRGG-aminoluciferin luminescence; inhibition, % at 12.5 µM; 6,200 tested, 58% active; AID 488915
SENP7 confirm: confirmation of human SENP7 protease inhibitors. shares compounds with SENP7 inh. recombinant SENP7, Z-RLRGG-aminoluciferin luminescence, 40 min. inhibition, % at 12.5 µM. 6,200 tested, 69% active. AID 488917
Casp3 select: inhibits human caspase-3 in SENP selectivity test. shares compounds with SENP7 inh. purified caspase-3, Z-DEVD-aminoluciferin luminescence, 60 min. inhibition, % at 12.5 µM. 6,200 tested, 60% active. AID 488918;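 active means mean inhibition above about 50%, limit read from the data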
Target sequence (P42574 28-227 limits assumed): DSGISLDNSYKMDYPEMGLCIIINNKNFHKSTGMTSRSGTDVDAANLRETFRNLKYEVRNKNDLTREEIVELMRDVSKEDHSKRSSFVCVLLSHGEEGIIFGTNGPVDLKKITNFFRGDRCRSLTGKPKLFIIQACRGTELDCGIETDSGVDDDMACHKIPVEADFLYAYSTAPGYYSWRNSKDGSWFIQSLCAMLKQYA
SENP luc ctr: luminescence interference (SENP counter-screen); shares compounds with SENP7 inh; Pre-incubated SENP8/Z-RLRGG-aminoluciferin, luciferase luminescence interference; inhibition, % at 12.5 µM; 6,200 tested, 39% active; AID 488919;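 active means mean inhibition above about 50% when retested at one dose, limit read from the data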
Hits are given with their value; . = inactive; / = no result shown. Only some compounds are listed: those with a hit (about 2.3% of all), similar ones and a draw of the others.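 How the source made its calls, unless noted: active means mean inhibition above about 50% in the one-dose retest (limit read from the data); inactive means the rest.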

SMILES	HSP90 refold inh	SENP7 inh	SENP8 block-1	LGR2 inh	SENP8 block-2	SENP6 block	SENP8 conf	SENP6 conf	SENP7 confirm	Casp3 select	SENP luc ctr
Oc1cc(Nc2ccccc2)cc2cccnc12	/	.	.	.	.	.	/	/	/	/	/
COC(=O)[C@@H]1[C@@H](CO)[C@@H]2Cn3c(ccc(-c4ccccc4F)c3=O)[C@@H]2N1C(=O)c1cnccn1	/	/	/	.	/	/	/	/	/	/	/
NC(=O)c1ccc(NC(=O)c2cccc(Oc3ccccc3)c2)cc1	.	67.9	.	.	.	.	.	.	.	.	.
COc1cc(OC)cc(C(=O)Nc2nc3ccc(S(C)(=O)=O)cc3s2)c1	.	98	91	.	.	86	93	96	101	96	92
COc1cccc(CN2CCN(Cc3cc4ccccc4o3)CC2CCO)c1 (stereo not drawn)	.	.	.	.	.	.	/	/	/	/	/
O=C(C[C@H]1CC[C@@H]2[C@H](COC[C@@H](O)CN2Cc2cccc(C(F)(F)F)c2)O1)NCCc1ccncc1	/	/	/	.	/	/	/	/	/	/	/
COc1ccc(-c2cn3cc(C)ccc3n2)cc1Br	.	86	82	/	.	91	.	87	99	86	.
CC(C)NCC(O)c1ccc(O)c(O)c1 (stereo not drawn)	.	.	.	.	.	.	/	/	/	/	/
COc1cc(/C=N/NC(=O)c2ccoc2C)cc(OC)c1OC	.	.	.	/	.	.	/	/	/	/	/
C[C@@H]1CCCCO[C@@H](CN(C)C(=O)CCCN(C)C)[C@@H](C)CN([C@@H](C)CO)C(=O)c2cc(NS(=O)(=O)c3cccs3)ccc2O1	/	/	/	.	/	/	/	/	/	/	/
CC(C)COC(=O)c1ccc2c(c1O)C(=O)c1ccccc1C2=O	.	93	.	/	.	81	85	88	95	59	52
COc1ccc(Cc2nc(-c3ccccn3)no2)cc1	.	.	.	/	.	.	/	/	/	/	/
CCc1nc2c(oc3ccccc32)c(=O)[nH]1	.	.	.	/	.	.	/	/	/	/	/
Cc1occc1C(=O)N/N=C/c1ccc(-c2ccccc2)cc1	45	100	97	.	.	99	71	100	103	98	70
N/C(=N\OC(=O)c1cc(Br)ccc1Cl)c1ccccn1	.	.	.	.	.	.	/	/	/	/	/
O=C(Nc1ccc(F)cc1)N1CC(=O)N2[C@H](CO)[C@H](c3ccc(C#Cc4cccnc4)cc3)[C@H]2C1	/	/	/	.	/	/	/	/	/	/	/
CCOc1ccc(Nc2nc(-c3cccnc3)cs2)cc1	.	70	.	.	.	.	.	.	.	.	.
CC(/C=C/c1ccc(O)cc1)=N/O	.	85	81	/	.	91	86	84	96	93	86
O=C(c1ccccc1)c1ccc2c(c1)OCCCO2	.	62	.	/	.	.	.	.	75	54	55
N/C(=N\OC(=O)c1ccc(Cl)cc1Cl)c1ccccn1	91.2	99.2	96.2	92.6	.	98.6	97.4	98.5	102.0	97.6	94.8
COc1ccc(-c2nnc(SCc3ccccc3F)o2)cc1	.	67	53	/	.	69	68	70	89	.	51
C/C(=N\NC(=O)c1ccccc1O)C1C(=O)c2ccccc2C1=O	.	87	93	/	.	94	98	98	102	89	74
Cc1ccc(S(=O)(=O)N(C)C[C@H]2Oc3ccc(N(C)C)cc3CC(=O)N([C@H](C)CO)C[C@H]2C)cc1	/	/	/	.	/	/	/	/	/	/	/
Cc1ccc(S(=O)(=O)CCC(=O)OCC(=O)NC(N)=O)cc1	.	.	.	.	.	.	/	/	/	/	/
COc1ccc(-c2nc(-c3ccncc3)no2)cc1OC	.	.	.	/	.	.	/	/	/	/	/
SMILES	HSP90 refold inh	SENP7 inh	SENP8 block-1	LGR2 inh	SENP8 block-2	SENP6 block	SENP8 conf	SENP6 conf	SENP7 confirm	Casp3 select	SENP luc ctr
O=C(Oc1ccc(-c2cnc3ccccc3n2)cc1)c1ccc(Br)o1	.	75	.	.	.	51	.	.	.	64	.
COC(=O)c1c(-c2ccccc2)csc1NC(=O)c1ccco1	.	.	.	/	.	.	/	/	/	/	/
COc1ccc(/C=N/NC(=O)c2ccoc2C)cc1OC	.	.	.	/	.	56	.	.	70	80	52
O=C(O)c1ccc(N2Cc3ccccc3C2)cc1O	.	.	65	/	.	70	.	71	89	90	75
COc1ccc(N/N=C(/N=Nc2nc(C)cc(=O)[nH]2)c2ccccc2)cc1	.	.	.	/	.	68	.	.	.	.	.
C=CCOc1c(CNc2cccc(C(=O)O)c2)cccc1OCC	.	.	.	.	.	.	/	/	/	/	/
CCc1ccc2oc(C(=O)Nc3cccnc3)c(C)c2c1	.	69	.	/	.	64	.	67	92	55	.
Cc1sc(NC(=O)c2ccc(Cl)s2)c(C(N)=O)c1C	.	52	.	.	.	60	.	.	.	.	.
CCOC(=O)/C=C/c1ccc2oc3ccccc3c(=O)c2c1	.	92	83	.	.	94	.	.	60	.	.
CCCCCCOC(=O)c1ccc(OC(=O)c2cccnc2)cc1	.	.	.	/	.	53	.	.	.	.	.
COc1ccccc1C=NNC(=O)NN=Cc1ccccc1OC	/	/	/	.	.	/	/	/	/	/	/
C[C@@H]1CCCCO[C@@H](CN(C)C(=O)c2ccccc2)[C@H](C)CN([C@H](C)CO)C(=O)c2cc(NS(=O)(=O)c3ccc(F)cc3)ccc2O1	/	/	/	.	/	/	/	/	/	/	/
COc1ccc(NC(=O)Nc2ccc3c(c2)CC(=O)N([C@@H](C)CO)C[C@@H](C)[C@H](CN(C)S(=O)(=O)c2cccs2)O3)cc1	/	/	/	.	/	/	/	/	/	/	/
O=S(=O)(/N=C(/Nc1nc2ccccc2s1)c1ccccc1)c1ccccc1	/	.	60.1	.	.	71.7	.	.	.	.	.
COc1ccc(NC(=O)N(C)C[C@@H]2Oc3ccc(NC(=O)CCCCCC(=O)Nc4ccccc4N)cc3CC(=O)N([C@@H](C)CO)C[C@H]2C)cc1	/	/	/	.	/	/	/	/	/	/	/
Cn1cccc1/C=C1\SC(=S)N(NC(=O)c2ccccc2Cl)C1=O	.	/	/	.	.	/	/	/	/	/	/
Cc1ccnc(NC(=O)c2ccc(OCC3CCCO3)cc2)c1 (stereo not drawn)	/	83	75	.	.	84	82	82	97	94	61
CC(C)NC(=O)N[C@@H]1CC[C@@H](CCNC(=O)C2CCCC2)O[C@@H]1CO	/	/	/	.	/	/	/	/	/	/	/
COc1ccccc1N=NC1C(=O)N(C(N)=S)N=C1C (stereo not drawn)	.	.	.	.	.	.	/	/	/	/	/
